Assay results taken from PubChem BioAssay AID504652 (National Center for Advancing Translational Sciences (NCATS), 2011).
“And” between values parts separate entries of the source, which are not always exact repeats. Equal values may be shown once. The whole screen tested about 360,000 compounds, of which about 11,000 (3.1%) were called active. No stated cut-off is given here; in the data, active means activity change below about -30%; inactive means the rest. The sample as a whole holds a higher share of actives than the screen did. More than one record can exist for a structure, and the calls need not agree.

Molecular target: D(1A) dopamine receptor (Homo sapiens) (UniProt P21728)
Sequence (P21728 whole entry, looked up): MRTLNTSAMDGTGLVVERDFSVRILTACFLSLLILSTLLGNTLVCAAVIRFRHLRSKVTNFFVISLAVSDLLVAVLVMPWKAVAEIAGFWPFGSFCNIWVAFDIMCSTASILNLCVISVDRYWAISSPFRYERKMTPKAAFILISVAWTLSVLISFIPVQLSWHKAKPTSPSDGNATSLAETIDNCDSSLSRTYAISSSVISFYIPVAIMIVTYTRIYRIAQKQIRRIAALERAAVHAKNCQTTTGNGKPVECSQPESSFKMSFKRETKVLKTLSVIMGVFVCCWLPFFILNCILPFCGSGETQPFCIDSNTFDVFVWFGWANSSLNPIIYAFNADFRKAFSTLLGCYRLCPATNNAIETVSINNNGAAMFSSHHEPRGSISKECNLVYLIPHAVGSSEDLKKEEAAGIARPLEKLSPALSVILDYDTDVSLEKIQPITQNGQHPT
Test: Antagonist of Human D 1 Dopamine Receptor: qHTS
Settings: HEK293 TREx D1 cells, calcium flux, dopamine EC80; at 10 µM; stronger effect = lower value
Procedure, shortened: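 Allosteric or orthosteric antagonism assessed as attenuation of the calcium response to EC80 dopamine, added 180 s after compound, in induced HEK293 Trex D1 cells loaded with no-wash calcium dye.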
On the % scale 0 is the no-effect control and ±100 the full control effect.

Activity change, negative = inhibition, 25% (inactive) and -43.2% (active):
CCn1c(C)c(C)c2cc(C(=O)N3CCN(c4cccc(C)c4C)CC3)ccc21

Activity change, negative = inhibition, inactive:
CC(C)(C)CC(=O)Nc1nnc(SCC(=O)NCc2cccs2)s1 3.61%
CC(=O)Nc1cc(C(=O)NCc2ccc(F)cc2)ccc1Sc1ccc(F)cc1 3.13%
O=C(c1cccs1)c1cn(CCOc2ccc(Cl)cc2)c2ccccc12 -2.17%
COc1ccc(Br)cc1C1CC(=O)Nc2c1c(C)nn2-c1nc(C)cc(C)n1 (stereo not drawn) 5.29%
Cc1cccc(NC(=O)c2ccc(F)c(S(=O)(=O)N(C)C3CCCCC3)c2)c1 4.16%
Cc1nc(-c2ccc(F)cc2)c(CC(=O)Nc2cccc(S(=O)(=O)N3CCOCC3)c2)s1 4.46%
COc1ccc(NC(=O)CC(NC(C)c2ccccc2)C(=O)O)cc1 (stereo not drawn) -21.7%
COCCCNC(=S)NC(=O)c1ccc([N+](=O)[O-])cc1 5.38%
CCOc1cc(C2C(C(=O)OC)=C(C)NC3=C2C(=O)c2ccccc23)ccc1O (stereo not drawn) -1.02%
COc1ccc(Cn2c(C(=O)O)c(CNCCc3cccs3)c3ccc(OC)cc32)cc1 9.72%
CCc1ccccc1N(C)C(=O)C1CCCN(c2ncnc3onc(-c4ccc(F)cc4)c23)C1 (stereo not drawn) -2.86%
Cc1ccc(C)c(CN2C(=O)c3ccccc3S(=O)c3ccc(C(=O)N4CCOCC4)cc32)c1 (stereo not drawn) 1.36%
COC(=O)c1sccc1S(=O)(=O)N(CC(=O)Nc1ccc(C)c(F)c1)c1ccc(C)c(C)c1 -13.6%
Cc1ccc2nc(COc3cccc(NC(=O)c4ccccc4Cl)c3)cc(=O)n2c1 -6.97%
Cc1ccc(C(=O)CC2(O)C(=O)N(CCc3ccccc3)c3ccc(Br)cc32)cc1 (stereo not drawn) 12.6%
CCOC(=O)CCC(=O)OCC(=O)NC(C)C1CC2CCC1C2 (stereo not drawn) -3.11%
CCN1CCN(CCCNC(=O)c2ccc3c(c2)sc2nc(-c4ccc(OC)cc4)cn23)CC1 -14.6%
CC1=CC(=C(C#N)c2nc3ccccc3s2)C=C(C)N1c1ccc(F)cc1F -3.42%
CCCCOC(=O)CSc1ncnc2sc3c(c12)CCC(C)C3 (stereo not drawn) -2.54%
CCOc1ccccc1C(=O)NC1(C(F)(F)F)NC(=O)N(CCc2ccc(OC)c(OC)c2)C1=O (stereo not drawn) 12%
COc1ccccc1NC(=O)C1=C(C)Nc2ncnn2C1c1sccc1C (stereo not drawn) 2.71%
CC(=O)Oc1cccc(N2C(=O)CC(Nc3ccc(N4CCOCC4)cc3)C2=O)c1 (stereo not drawn) 9.21%
CC1Cc2ccccc2N1C(=O)CSc1nnc(-c2ccc(S(=O)(=O)N3CCCC3)cc2)n1C (stereo not drawn) -5.59%
CCOc1ccccc1NC(=O)Cn1c(=O)n(-c2cccc(C)c2)c(=O)c2c1c1cc(OC)ccc1n2C 9%
CCOC(=O)CSc1nnc(CNC(=O)c2cccs2)n1-c1ccccc1 -4.34%
O=C(Nc1ccc(F)cc1)C(=O)c1cn(CC(=O)N2CCOCC2)c2ccccc12 0.328%
CN1CCN(S(=O)(=O)c2cccc(C(=O)N3CCc4ccccc43)c2)CC1 -0.291%
Cc1ccc(-c2nnc(Nc3cccc(Br)c3)c3ccccc23)cc1S(=O)(=O)NCC1CCCO1 (stereo not drawn) -11.8%
COc1cc(C(=O)OCC(=O)NC(C)CCc2ccccc2)cc(OC)c1OC (stereo not drawn) 0.765%
COc1ccc(S(=O)(=O)c2c(Nc3ccc(C)cc3)sc(C(=O)c3ccc(C)cc3)c2N)cc1 -13.4%
Cc1ccc(Cl)cc1N1CCN(C(=O)CN2C(=O)COc3ccc(S(=O)(=O)N4CCOCC4)cc32)CC1 3.53%
Cc1cccc(NC(=O)Cn2c(C(F)(F)F)nc3ccccc32)c1C -9.8%
COc1ccc(/C(O)=C2/C(=O)C(=O)N(CC3CCCO3)C2c2ccc(OC)c(OC)c2)cc1 (stereo not drawn) -3.45%
CCOc1ccc(S(=O)(=O)N(CC(=O)NCCSCc2ccc(C)cc2)c2ccccc2)cc1 -1.46%
COc1ccccc1CNC(=O)c1ccc(CS(=O)c2ccccc2Cl)o1 (stereo not drawn) -4.03%
COc1ccccc1Cc1nc2ccccc2nc1SCC(=O)N1CCCc2ccccc21 -2.97%
CC(OC(=O)CCCc1c[nH]c2ccccc12)C(=O)Nc1ccc(S(N)(=O)=O)cc1 (stereo not drawn) 8.67%
Cc1ccccc1C(=O)Nc1sc2c(c1C(=O)N1CCC(C)CC1)CCCC2 5.36%
N/C(=N\OC(=O)CCc1ccccc1)c1ccc(Cl)cc1 -6.68%
CCc1nnc(SCc2nc(-c3cccc(C)c3)oc2C)c2cc3sc(C)cc3n12 8.82%
COc1cccc(CNC(=O)CCc2nc(-c3ccc(C)cc3)no2)c1 -1.26%
O=C(Nc1ccc(F)cc1)N1CCCC(c2nc3c(nnn3Cc3ccccc3Cl)c(=O)[nH]2)C1 (stereo not drawn) 2.43%
Cc1ccc(C)c(NC(=O)Cn2ccn(-c3ccc(F)cc3)c(=O)c2=O)c1 -20%
CN(C(=O)c1cccc(OC2CCN(S(=O)(=O)N(C)C)CC2)c1)C1CCOC1 (stereo not drawn) -17.2%
COc1ccc(-n2c(SCC(=O)NCc3cccs3)nnc2-c2ccoc2C)cc1 -0.757%
CCOc1ccc(-n2c(C)nc3c(cnn3-c3ccc(C)cc3)c2=O)cc1 10.9%
O=[S+]([O-])(c1ccc(OC(F)(F)F)cc1)N1CCN([S+](=O)([O-])c2ccc3c(c2)OCCO3)CC1 -7.55%
COc1ccc(CNC(=O)COC(=O)c2c(C)nn(-c3ccccc3)c2C)cc1OC -26%
CCCn1c2ccccc2c2cnn(CC(=O)NCC3CCN(Cc4ccc(C)cc4)CC3)c(=O)c21 -18.2%
COc1ccc(C2CC(=O)NC(=O)C2)cc1 6.98%
Cc1cccc(NC(=O)Cn2nc(-c3ccc(Cl)cc3)c3ccccc3c2=O)c1 6.9%
CCOc1ccc(C2CC(=O)c3c([nH]c(C(=O)OCc4ccccc4)c3C)C2)cc1 (stereo not drawn) -22.3%
NS(=O)(=O)c1ccc(NS(=O)(=O)/C=C/c2ccccc2)cc1 4.29%
CCOc1ccc(NC(=O)c2cc3c(=O)n(Cc4cccs4)ccc3nc2C)cc1 2.95%
Cc1ccc(/C=C(\C#N)C(=O)Nc2cc(C)ccc2C)cc1 2.52%
O=S(=O)(c1ccc(Cl)cc1)c1nnn2c1nc(NC1CCCC1)c1sccc12 -19.7%
O=C(Nc1ccc(S(=O)(=O)N2CCC(c3nc4ccccc4s3)CC2)cc1)c1ccccc1F 11%
CC(C)c1ccc(NC(=O)C2CCN(c3nc(-c4ccc(C(C)C)cc4)no3)CC2)cc1 -20.6%
CCn1c(CNC(=O)C23CC4CC(CC(C4)C2)C3)nnc1SCC(=O)Nc1ccc(OC)cc1 17.4%
Cc1ccc(-c2nnc(Nc3ccc(OCC(N)=O)cc3)c3ccccc23)cc1S(=O)(=O)NCC1CCCO1 (stereo not drawn) -11.9%
CCN(CC)c1cc(NC2CCCCC2)c2c3c(onc13)-c1ccccc1C2=O 8.94%
CCCNc1ncnc2c1c(-c1ccccc1)cn2-c1ccc(OCC)cc1 36.7%
COc1ccc([C@H]2CC(=O)C=C(c3ccc(OC(F)(F)F)cc3)C2)cc1OC -5.99%
CC(C)(C)NCCCOc1ccc(Cl)cc1C(C)(C)C -4.49%
CCNC(=O)N1CCNC(=O)C1CC(=O)Nc1ccc(C(=O)OCC)cc1 (stereo not drawn) 11.7%
Cc1oc2c(c1C(=O)Nc1ccc(F)c(F)c1)C1=NCCN1C=N2 -2.12%
O=C(O)c1ccc2c(c1)N(Cc1ccc(F)cc1)C(=O)c1ccccc1S2=O (stereo not drawn) -20.6%
COc1cccc(CNC(=O)Cc2csc3nc(-c4ccccc4)cn23)c1 8.74%
O=C(CSc1nc(-c2cccc(F)c2)[nH]c1-c1ccccc1)Nc1ccc2c(c1)OCO2 -4.86%
O=C(O)/C=C/C(=O)NNc1ccc([N+](=O)[O-])cc1 4.19%

Activity change, negative = inhibition, active:
COc1cc(/C=N/O)ccc1OCc1ccc([N+](=O)[O-])cc1 -35.1%
COc1ccc(CNc2cc(C)cc(C)c2)cc1OC -45.1%
O=Cc1c(N2CCN(c3cccc(Cl)c3)CC2)nc2ccccn2c1=O -43.5%
COc1cc(C(=O)N/C(=C\c2cn(C)c3ccccc23)C(=O)N2CCOCC2)cc(OC)c1OC -33.6%
Cc1ccccc1OCC(=O)Nc1ccc(N2CCN(C(=O)C(C)C)CC2)c(Cl)c1 -31%
OCCC1CN(Cc2cccc(O)c2)CCN1CCc1ccccc1 (stereo not drawn) -42.3%
COCCCNCCOCCOc1ccc(Cl)cc1Br -34.7%
COc1cc(OC)c(-n2cc(-c3ccc(Cl)cc3)[nH]c2=O)cc1Cl -36.2%
CC(C)(C)C(=O)/C(C#N)=C/c1ccc(O)cc1 -33.6%
CCOC(=O)c1c(NC(=O)CSc2cn(CC)c3ccccc23)sc2c1CCC2 -30.9%
COc1ccc(C(=O)NCCc2ccc(S(N)(=O)=O)cc2)cc1OC -31%
Cn1nc(C(F)(F)F)c2cc(NC(=O)OCC(C)(C)C)sc21 -42.5%
COC(=O)[C@@H](NC(=O)Nc1cc(Cl)ccc1C)C(C)C -41.7%
O=c1cc(Cn2nnc(-c3ccc(Cl)cc3)n2)nc2sccn12 -32.8%
CCOc1cc(NC(=S)NCCCOC)c(OCC)cc1NC(=O)c1ccco1 -35.1%
Cc1nnc(SCc2cc(=O)c3cc(F)ccc3[nH]2)n1C -67.4%
Fc1ccc(CNc2nc3ccccc3n3nnnc23)cc1 -50.2%
